Measurements published in PubChem BioAssay (NCATS).
Inconclusive results are not listed. Activity calls are given as the source filed them. Calls follow the shape of the dose curve; as a rule, active = well fitted curve in the direction sought with a large enough effect; inconclusive = small, poorly fitted or top-dose-only effect, or another doubt; inactive = no such curve, though single readings can be large; an effect the other way counts as inactive or inconclusive.

Assays:
[1] = Quantitative High-Throughput drug screen in 47 multiple myeloma cell lines against the NCATS MIPE library collection: FR4_PLB cell viability assay (AID 1918924; also: nearly all actives have a fitted effect of over 35% in size; also: potency is read from the fitted curve at half-maximal effect); details: FR4_PLB myeloma cells viability, CellTiter-Glo ATP, 48 h; series mostly up to 45.8 µM
Procedure, shortened: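 Approved and investigational drugs from MIPE 4.0 were added by pin tool to 500 cells per well. After 48 hours at 37C, ATP-based CellTiter-Glo luminescence indicated remaining viability.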

[2] = Quantitative High-Throughput drug screen in 47 multiple myeloma cell lines against the NCATS MIPE library collection: Delta47_JCRB cell viability assay (AID 1918925; also: nearly all actives have a fitted effect of over 45% in size; also: potency is read from the fitted curve at half-maximal effect); details: Delta47 myeloma viability, CellTiter-Glo ATP, 48 h; series mostly up to 45.8 µM
Procedure, shortened: (§1)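 qHTS of the MIPE 4.0 collection: 500 myeloma cells/well, 48 h drug exposure at 37C in 5% CO2, then CellTiter-Glo for 5 min at room temperature before luminescence reading.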

[3] = Quantitative High-Throughput drug screen in 47 multiple myeloma cell lines against the NCATS MIPE library collection: EJM_DSMZ cell viability assay (AID 1918926; also: nearly all actives have a fitted effect of over 30% in size; also: potency is read from the fitted curve at half-maximal effect); details: EJM myeloma cell viability, CellTiter-Glo ATP, 48 h; series mostly up to 45.8 µM
Procedure, shortened: as §1

[4] = Quantitative High-Throughput drug screen in 47 multiple myeloma cell lines against the NCATS MIPE library collection: AMO1_DSMZ cell viability assay (AID 1918927; also: nearly all actives have a fitted effect of over 30% in size; also: potency is read from the fitted curve at half-maximal effect); details: AMO1 myeloma cells viability, CellTiter-Glo ATP luminescence, 48 h; series mostly up to 45.8 µM
Procedure, shortened: as §1

[5] = Quantitative High-Throughput drug screen in 47 multiple myeloma cell lines against the NCATS MIPE library collection: ARP1_JJKsccF8 cell viability assay (AID 1918928; also: nearly all actives have a fitted effect of over 40% in size; also: potency is read from the fitted curve at half-maximal effect); details: ARP1 myeloma cells viability, CellTiter-Glo ATP, 48 h; series mostly up to 45.8 µM
Procedure, shortened: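 Cell viability inhibition in this qHTS is measured via ATP content (CellTiter-Glo) after 48 h drug exposure at 37 °C. Wells hold 500 cells; DMSO-treated wells define 100% and medium-only wells 0%.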

[6] = Primary fluorescence-based thiol-reactive (MSTI) qHTS assay for identification of artifact compounds. (AID 1845221); details: MSTI thiol-reactivity probe, 1 h; series mostly up to 53.8 µM;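 also: thiol-reactive compounds lower the probe fluorescence signal; nearly all actives have a fitted effect of over 65% in size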
Procedure, shortened: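 First, 4 uM MSTI in 2% DMSO/PBS pH 7.4 was dispensed; next, compounds were added; then plates sat 1 h at room temperature without light. Finally, emission at 598 nm was recorded.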

Row | SMILES | Potency [1] | Potency [2] | Potency [3] | Potency [4] | Potency [5] | Potency [6]
1 | Nc1nc(=O)n([C@H]2CSC(CO)O2)cc1F (some centres not stated) | inactive | inactive | inactive | inactive | inactive | 
2 | OCC(O)C(O)C(O)CO (configuration not stated) | inactive | inactive | inactive |  |  | 
3 | OCc1ccccc1O[C@@H]1O[C@H](CO)[C@H](O)[C@H](O)[C@H]1O | inactive | 13200 nM (active) |  |  |  | 
4 | CC(=CC(=O)Nc1ccccc1C(=O)O)c1ccc2ccccc2c1 | inactive | 14800 nM (active) |  |  |  | 
5 | CN(C)CC[C@H](c1ccc(Cl)cc1)c1ccccn1 | inactive | inactive |  |  |  | 
6 | C=C1C(=CC=C2CCC[C@]3(C)[C@@H]([C@H](C)CCCC(C)(C)O)CC[C@@H]23)C[C@@H](O)C[C@@H]1O | 14800 nM (active) | 9350 nM (active) | 2350 nM (active) | 935 nM (active) |  | 
7 | COc1cc2c(cc1O)CCC1C2CC[C@@]2(C)C1CC[C@@H]2O (some centres not stated) | 743 nM (active) | 2640 nM (active) |  |  |  | 
8 | CC(C)(O)Cn1c(NC(=O)c2ccc(-c3cn[nH]c3)s2)nc2cc(CN3CCOCC3)ccc21 | 743 nM (active) | 833 nM (active) | 1050 nM (active) | 469 nM (active) | 1180 nM (active) | 
9 | CC[C@@]1([C@@H]2O[C@@H]([C@H]3O[C@@](O)(CO)[C@H](C)C[C@H]3C)C[C@H]2C)CC[C@H]([C@]2(C)CC[C@]3(C[C@H](O)[C@@H](C)[C@@H]([C@@H](C)[C@@H](OC)[C@H](C)C(=O)O)O3)O2)O1 | 812 nM (active) | 457 nM (active) | 2040 nM (active) | 57.5 nM (active) |  | 
10 | CC(C)c1cc(C(C)C)c(CC(=O)NS(=O)(=O)Oc2c(C(C)C)cccc2C(C)C)c(C(C)C)c1 |  | inactive |  | 4690 nM (active) |  | inactive
